Compound activity as filed in PubChem.
This is a sample that favours compounds with a hit; in the whole collection about 27% have one here.
CYP2C19 act: activators of human cytochrome P450 2C19. AID 1025. activation factor at 5 µM. 96,000 tested, under 10 active. P33261. recombinant CYP2C19, luciferin-H EGE luminescence; hits give high values; 0 = fully inhibited enzyme, 1 = untreated enzyme;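 active means activation factor of at least 2 at 5 µM in the primary screen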
Target sequence (P33261 whole entry, looked up): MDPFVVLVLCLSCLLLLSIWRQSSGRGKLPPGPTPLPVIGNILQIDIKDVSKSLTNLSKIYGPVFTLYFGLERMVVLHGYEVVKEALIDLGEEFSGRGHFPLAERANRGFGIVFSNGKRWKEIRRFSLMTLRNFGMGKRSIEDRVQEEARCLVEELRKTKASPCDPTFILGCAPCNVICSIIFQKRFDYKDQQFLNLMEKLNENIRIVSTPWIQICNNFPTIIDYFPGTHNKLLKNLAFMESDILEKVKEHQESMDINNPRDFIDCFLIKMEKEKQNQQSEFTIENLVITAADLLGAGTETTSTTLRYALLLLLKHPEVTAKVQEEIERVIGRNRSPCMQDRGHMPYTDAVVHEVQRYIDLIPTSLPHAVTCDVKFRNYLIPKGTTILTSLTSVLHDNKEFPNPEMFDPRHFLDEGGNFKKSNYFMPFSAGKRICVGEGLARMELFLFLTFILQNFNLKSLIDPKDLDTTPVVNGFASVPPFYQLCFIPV
CYP2C9 act: activators of human CYP2C9. P11712. activation factor at 5 µM. AID 1024. recombinant CYP2C9, luciferin-H conversion, luminescence; hits give high values; factor 1 = untreated enzyme, 0 = blocked. actives 1.4% (n = 96,000);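 active means activation factor of 2 or more for CYP2C9 at a 5 µM dose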
CYP2C19 inhib: blocks human cytochrome P450 2C19; P33261; CYP2C19 Supersomes, luciferin-H EGE luminescence, 30 min; inhibition, % at 5 µM; actives 21% (n = 96,000); AID 778;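 active means CYP2C19 inhibition above a set limit at 5 µM in the primary screen, cut at about 50% in these data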
CYP2C9 inh: human CYP2C9 inhibition; CYP2C9 Supersomes, luciferin-H conversion, luminescence; AID 777; actives 20% (n = 96,000); inhibition, % at 5 µM;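 active means blocking of liver enzyme CYP2C9 beyond about 50% at 5 µM, limit read from the data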
sEH inhibitor: blocks human soluble epoxide hydrolase activity; P34913; recombinant human sEH enzymatic activity assay; inhibition, % at 2 µM; actives 0.34% (n = 91,000); AID 707; in the data active means inhibition above about 80%
sEH activator: soluble epoxide hydrolase (human) activation; actives 0.04% (n = 91,000); purified human sEH enzymatic activity, activator screen; activation, % at 2 µM; AID 717; in the data active means activation above about 37%
Hits are given with their value; n = inactive; x = not tested or not shown.

SMILES | CYP2C19 act | CYP2C9 act | CYP2C19 inhib | CYP2C9 inh | sEH inhibitor | sEH activator
O=C(CSc1nc2ccccc2[nH]1)N1CCN(S(=O)(=O)c2ccc(Cl)cc2)CC1 | n | n | n | n | n | n
CCCc1nnc(SCC(=O)N2CCCC(C)C2)n1CCCOC (stereo unspecified) | n | n | n | n | n | n
C=CCN(CC=C)c1cnn(-c2nc3ccccc3[nH]2)c(=O)c1Cl | n | n | 56 | 54 | n | n
NC(=O)CSc1nnc(Cc2csc(Nc3ccc(F)cc3)n2)n1Cc1ccccc1 | x | x | x | x | n | n
O=C1c2ccccc2C(=O)N1CCc1ccccn1 | n | n | 84 | n | n | n
COc1ccc(/C=N/NC(=O)c2nn(-c3ccc(C)c(C)c3)c(=O)c3ccccc23)cc1 | n | n | n | 64 | n | n
COC(=O)c1ccc(OC)c(CSc2nnc(-c3ccc(C(C)(C)C)cc3)o2)c1 | n | n | 90 | 84 | n | n
Nc1nonc1C(=O)NCCNCc1ccccc1OCc1ccccc1F | n | n | n | n | n | n
COc1c(F)c(F)c(C(=O)Nc2ccc(N3CCN(C(C)=O)CC3)c(Cl)c2)c(F)c1F | n | n | n | 66.3 | n | n
O=C(Nc1nnc(SCC(=O)N2CCCCC2)s1)c1cccs1 | n | n | n | n | x | x
Cc1ccc(CN(Cc2cc3cccc(C)c3[nH]c2=O)C(=O)N(C)C)cc1 | n | n | 52 | n | x | x
O=C(COC(=O)c1cc(S(=O)(=O)N2CCOCC2)ccc1Cl)Nc1ccc2c(c1)OCO2 | n | n | 68 | 61 | x | x
COC(=O)c1ccc(C2c3c(n[nH]c3C)C(=O)N2c2ccc(C)cc2)cc1 (stereo unspecified) | n | n | 77 | 63 | n | n
O=c1c2ccccc2nc2n1C(CSc1ccc(Br)cc1)CN2 (stereo unspecified) | n | n | n | n | n | n
Cc1cc(NC(=O)CCOc2ccccc2)no1 | n | n | n | n | n | n
CCCCn1nnc(NC(=O)CCC)n1 | n | n | n | n | n | n
COc1ccc(C2=Nn3c(nnc3C3CCCCC3)SC2)cc1OC | n | n | 64 | 72 | n | n
CCSc1sccc1C1C(C#N)=C(N)N(c2cccnc2)C2=C1C(=O)CC(C)(C)C2 (stereo unspecified) | n | n | 73.6 | 59.9 | x | x
N#CC1=C(N)C2=C(N3CCCCC3)CCCC2C1(C#N)C#N (stereo unspecified) | n | n | n | 51 | n | n
CCCCCCCCc1nc(=S)[nH][nH]1 | x | x | x | x | n | n
CCC(=O)N1CCn2c1nc1ccccc12 | n | n | n | n | n | n
Cc1ccccc1C(=O)Nc1cccc(NC(=O)c2ccc(-c3ccc(Br)cc3)o2)c1 | n | n | n | 55.5 | n | n
COc1cc(NC(=O)c2cccc(Cl)c2)c(OC)cc1NC(=O)CN1CCOCC1 | n | n | n | n | n | n
CSc1nsc(SCC(=O)Nc2c(C)n(C)n(-c3ccccc3)c2=O)n1 | n | n | n | n | x | x
O=c1c(/C=N/Nc2ccccc2)c(Sc2nnnn2-c2ccccc2)nc2ccccn12 | n | n | n | 72 | n | n
SMILES | CYP2C19 act | CYP2C9 act | CYP2C19 inhib | CYP2C9 inh | sEH inhibitor | sEH activator
O=C1C2CCCN2C(c2ccccc2F)N1c1cccc(Cl)c1 (stereo unspecified) | n | n | n | n | n | n
Cc1ccc(S(=O)(=O)NCC(=O)NCc2ccncc2)cc1 | x | x | x | x | n | n
Cc1ccc(N2C=Nc3ccc(C)c4nc(C)cc2c34)cc1 | n | n | 68.1 | 86.4 | n | n
CCCCCCNC(=O)Cc1nc2nc(C)cc(C)n2n1 | n | n | n | n | n | n
Cn1nc([N+](=O)[O-])nc1N1CCN(c2ccc(F)cc2)CC1 | n | n | n | n | n | n
CCN1C(=O)c2cccc3c(NC(=O)c4cccc(N5C(=O)CCC5=O)c4)ccc1c23 | n | n | n | n | n | n
Cc1ccc(-c2ccc(CCC(=O)O)n2-c2ccc(O)cc2)cc1 | n | n | n | n | n | n
CS(=O)(=O)N(CC(=O)NC1CC2CCC1C2)c1cccc(C(F)(F)F)c1 (stereo unspecified) | n | n | n | n | n | n
NC(=O)CSc1nc(N)c2c3c(sc2n1)CCCCC3 | n | n | 66.8 | n | x | x
Cc1ccccc1OCC(=O)N/N=C/c1cccn1C | n | n | n | n | n | n
COC(=O)NNC(=O)C(C)Oc1ccc(Cl)cc1Cl (stereo unspecified) | n | n | n | n | n | n
